# Reference: ChEMBL document CHEMBL2218924, “A broad activity screen in support of a chemogenomic map for kinase signalling research and drug discovery” (Biochem J, 2013)
# Tests used:
# [1] = target: T1, Serine/threonine-protein kinase TBK1 (Homo sapiens) (UniProt Q9UHD2); details: at 10 µM
# T1 sequence (whole entry): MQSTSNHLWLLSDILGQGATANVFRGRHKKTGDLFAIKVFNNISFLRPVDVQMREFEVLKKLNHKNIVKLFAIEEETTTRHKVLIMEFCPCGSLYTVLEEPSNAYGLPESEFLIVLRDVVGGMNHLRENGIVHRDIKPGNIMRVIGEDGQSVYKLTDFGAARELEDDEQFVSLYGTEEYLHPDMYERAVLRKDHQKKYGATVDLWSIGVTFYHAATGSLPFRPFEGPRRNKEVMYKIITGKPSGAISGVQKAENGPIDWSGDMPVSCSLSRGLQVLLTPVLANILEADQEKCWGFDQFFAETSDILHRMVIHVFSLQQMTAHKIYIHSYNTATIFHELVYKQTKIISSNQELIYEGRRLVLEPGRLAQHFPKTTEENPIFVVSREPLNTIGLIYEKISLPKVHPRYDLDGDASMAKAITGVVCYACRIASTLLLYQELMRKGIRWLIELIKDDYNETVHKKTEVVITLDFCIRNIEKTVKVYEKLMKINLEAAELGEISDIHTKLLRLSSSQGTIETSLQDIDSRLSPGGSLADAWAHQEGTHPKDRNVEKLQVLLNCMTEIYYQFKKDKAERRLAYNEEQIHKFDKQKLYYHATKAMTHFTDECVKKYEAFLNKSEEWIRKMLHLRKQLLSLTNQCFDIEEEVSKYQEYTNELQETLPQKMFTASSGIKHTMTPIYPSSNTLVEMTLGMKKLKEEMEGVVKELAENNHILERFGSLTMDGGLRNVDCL
# [2] = target: T2, TGF-beta receptor type-1 (Homo sapiens) (UniProt P36897); details: at 10 µM
# T2 sequence (whole entry): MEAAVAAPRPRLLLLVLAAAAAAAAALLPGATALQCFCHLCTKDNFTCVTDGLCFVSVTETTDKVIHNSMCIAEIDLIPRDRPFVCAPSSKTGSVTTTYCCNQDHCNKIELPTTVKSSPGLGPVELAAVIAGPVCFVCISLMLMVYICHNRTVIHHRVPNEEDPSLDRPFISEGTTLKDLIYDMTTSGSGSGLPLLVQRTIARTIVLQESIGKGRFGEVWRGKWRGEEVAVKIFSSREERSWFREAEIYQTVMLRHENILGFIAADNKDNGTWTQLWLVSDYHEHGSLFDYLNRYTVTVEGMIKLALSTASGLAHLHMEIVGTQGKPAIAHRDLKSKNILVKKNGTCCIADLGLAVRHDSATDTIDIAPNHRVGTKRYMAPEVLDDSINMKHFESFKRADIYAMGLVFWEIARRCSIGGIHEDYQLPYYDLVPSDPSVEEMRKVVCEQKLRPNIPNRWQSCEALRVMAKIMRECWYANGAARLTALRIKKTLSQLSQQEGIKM
# [3] = target: T3, Inhibitor of nuclear factor kappa-B kinase subunit alpha (Homo sapiens) (UniProt O15111); details: at 1 µM
# T3 sequence (whole entry): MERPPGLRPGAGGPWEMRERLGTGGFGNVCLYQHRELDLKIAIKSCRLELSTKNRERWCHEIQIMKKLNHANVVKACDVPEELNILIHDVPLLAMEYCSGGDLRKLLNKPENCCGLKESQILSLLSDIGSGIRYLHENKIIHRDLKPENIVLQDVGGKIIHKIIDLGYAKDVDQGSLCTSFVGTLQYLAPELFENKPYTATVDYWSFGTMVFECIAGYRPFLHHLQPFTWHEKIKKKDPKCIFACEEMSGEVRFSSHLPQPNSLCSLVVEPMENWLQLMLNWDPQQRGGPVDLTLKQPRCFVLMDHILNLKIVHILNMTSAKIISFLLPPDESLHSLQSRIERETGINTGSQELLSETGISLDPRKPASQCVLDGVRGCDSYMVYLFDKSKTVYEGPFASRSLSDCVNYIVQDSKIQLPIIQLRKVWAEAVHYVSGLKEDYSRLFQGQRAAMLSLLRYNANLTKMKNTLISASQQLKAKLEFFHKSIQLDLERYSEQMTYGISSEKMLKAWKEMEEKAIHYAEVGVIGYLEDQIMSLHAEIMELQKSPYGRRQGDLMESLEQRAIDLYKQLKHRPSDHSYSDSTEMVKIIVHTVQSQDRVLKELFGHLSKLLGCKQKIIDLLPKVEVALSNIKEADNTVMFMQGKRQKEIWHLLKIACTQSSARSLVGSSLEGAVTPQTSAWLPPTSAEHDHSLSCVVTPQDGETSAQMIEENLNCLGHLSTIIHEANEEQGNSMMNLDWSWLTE
# [4] = target: T3, Inhibitor of nuclear factor kappa-B kinase subunit alpha (Homo sapiens); details: at 10 µM
# [5] = target: Insulin receptor (Homo sapiens) (UniProt P06213); details: at 1 µM
# Chain of Insulin receptor (Homo sapiens) (P06213 28-758 limits assumed): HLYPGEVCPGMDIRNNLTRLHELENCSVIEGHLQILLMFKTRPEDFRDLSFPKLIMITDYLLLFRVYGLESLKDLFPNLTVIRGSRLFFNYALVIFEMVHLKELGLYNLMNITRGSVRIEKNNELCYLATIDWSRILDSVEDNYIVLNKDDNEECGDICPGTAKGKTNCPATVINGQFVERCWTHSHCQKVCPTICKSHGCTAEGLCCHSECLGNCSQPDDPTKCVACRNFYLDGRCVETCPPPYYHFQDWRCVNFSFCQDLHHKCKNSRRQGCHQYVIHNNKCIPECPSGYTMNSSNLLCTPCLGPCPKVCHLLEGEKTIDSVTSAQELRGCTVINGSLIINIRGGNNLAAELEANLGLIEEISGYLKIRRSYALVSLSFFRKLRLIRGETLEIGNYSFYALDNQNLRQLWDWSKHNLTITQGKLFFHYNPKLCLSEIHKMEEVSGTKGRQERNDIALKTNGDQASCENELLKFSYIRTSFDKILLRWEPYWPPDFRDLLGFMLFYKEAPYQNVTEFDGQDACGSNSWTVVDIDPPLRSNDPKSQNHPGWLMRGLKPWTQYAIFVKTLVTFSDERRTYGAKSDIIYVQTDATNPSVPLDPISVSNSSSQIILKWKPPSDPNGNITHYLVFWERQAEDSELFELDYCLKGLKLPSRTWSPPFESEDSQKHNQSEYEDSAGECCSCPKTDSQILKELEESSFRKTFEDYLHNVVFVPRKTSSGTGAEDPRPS
# Chain of Insulin receptor (Homo sapiens) (P06213 763-1382 limits assumed): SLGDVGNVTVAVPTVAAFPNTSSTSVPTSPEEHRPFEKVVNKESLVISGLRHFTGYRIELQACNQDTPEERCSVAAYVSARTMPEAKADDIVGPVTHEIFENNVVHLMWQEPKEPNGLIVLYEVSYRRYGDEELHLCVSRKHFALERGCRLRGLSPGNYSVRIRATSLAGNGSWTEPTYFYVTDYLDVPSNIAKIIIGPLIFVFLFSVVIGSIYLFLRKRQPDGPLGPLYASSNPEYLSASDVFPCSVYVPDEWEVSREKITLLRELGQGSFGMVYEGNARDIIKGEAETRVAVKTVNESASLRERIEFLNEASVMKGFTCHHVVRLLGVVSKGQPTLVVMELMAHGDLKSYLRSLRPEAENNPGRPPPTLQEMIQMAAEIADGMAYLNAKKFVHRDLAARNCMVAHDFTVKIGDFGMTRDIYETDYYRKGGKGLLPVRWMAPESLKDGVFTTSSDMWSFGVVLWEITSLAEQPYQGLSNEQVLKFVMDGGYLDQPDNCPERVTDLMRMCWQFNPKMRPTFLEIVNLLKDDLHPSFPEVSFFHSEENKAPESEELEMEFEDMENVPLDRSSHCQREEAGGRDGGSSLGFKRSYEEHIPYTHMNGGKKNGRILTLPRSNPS
# [6] = target: Insulin receptor (Homo sapiens) (UniProt P06213); details: at 10 µM
# [7] = target: Insulin receptor (Homo sapiens) (UniProt P06213); details: at 1 µM; remark: listed apart in the source
# [8] = target: Insulin receptor (Homo sapiens) (UniProt P06213); details: at 10 µM; remark: listed apart in the source
# [9] = target: T4, Interleukin-1 receptor-associated kinase 4 (Homo sapiens) (UniProt Q9NWZ3); details: at 10 µM
# T4 sequence (whole entry): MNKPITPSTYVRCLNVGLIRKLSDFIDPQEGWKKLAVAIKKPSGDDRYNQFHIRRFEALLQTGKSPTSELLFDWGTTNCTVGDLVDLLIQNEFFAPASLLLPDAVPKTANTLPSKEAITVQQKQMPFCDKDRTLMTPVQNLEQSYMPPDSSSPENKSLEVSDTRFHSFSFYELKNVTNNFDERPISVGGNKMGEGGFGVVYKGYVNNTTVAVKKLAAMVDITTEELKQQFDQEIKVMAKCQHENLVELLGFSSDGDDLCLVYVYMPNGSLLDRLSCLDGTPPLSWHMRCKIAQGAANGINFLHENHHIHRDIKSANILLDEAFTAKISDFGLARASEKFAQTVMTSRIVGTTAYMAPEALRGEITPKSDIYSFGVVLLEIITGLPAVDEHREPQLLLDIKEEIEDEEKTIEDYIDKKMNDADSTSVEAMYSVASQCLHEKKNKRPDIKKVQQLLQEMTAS
# [10] = target: Insulin receptor-related protein (Homo sapiens) (UniProt P14616); details: at 1 µM
# Chain of Insulin receptor-related protein (Homo sapiens) (P14616 27-742 limits assumed): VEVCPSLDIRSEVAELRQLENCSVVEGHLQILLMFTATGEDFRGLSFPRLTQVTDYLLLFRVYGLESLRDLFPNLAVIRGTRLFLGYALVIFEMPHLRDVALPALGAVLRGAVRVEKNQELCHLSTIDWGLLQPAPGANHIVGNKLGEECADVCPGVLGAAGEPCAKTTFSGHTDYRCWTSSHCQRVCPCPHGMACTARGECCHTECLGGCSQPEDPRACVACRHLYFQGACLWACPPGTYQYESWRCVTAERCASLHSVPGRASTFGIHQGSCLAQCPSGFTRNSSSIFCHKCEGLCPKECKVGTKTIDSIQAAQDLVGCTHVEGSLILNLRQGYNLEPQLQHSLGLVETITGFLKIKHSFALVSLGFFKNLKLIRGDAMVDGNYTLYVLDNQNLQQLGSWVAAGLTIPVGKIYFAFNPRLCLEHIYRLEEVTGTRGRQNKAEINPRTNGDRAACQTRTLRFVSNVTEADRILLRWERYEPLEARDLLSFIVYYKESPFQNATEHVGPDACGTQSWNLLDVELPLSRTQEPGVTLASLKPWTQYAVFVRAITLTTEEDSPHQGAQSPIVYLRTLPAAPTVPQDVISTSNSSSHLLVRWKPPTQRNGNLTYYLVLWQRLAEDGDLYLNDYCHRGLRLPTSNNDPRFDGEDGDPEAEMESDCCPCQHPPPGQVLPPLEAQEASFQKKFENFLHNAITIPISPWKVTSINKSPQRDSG
# Chain of Insulin receptor-related protein (Homo sapiens) (P14616 747-1297 limits assumed): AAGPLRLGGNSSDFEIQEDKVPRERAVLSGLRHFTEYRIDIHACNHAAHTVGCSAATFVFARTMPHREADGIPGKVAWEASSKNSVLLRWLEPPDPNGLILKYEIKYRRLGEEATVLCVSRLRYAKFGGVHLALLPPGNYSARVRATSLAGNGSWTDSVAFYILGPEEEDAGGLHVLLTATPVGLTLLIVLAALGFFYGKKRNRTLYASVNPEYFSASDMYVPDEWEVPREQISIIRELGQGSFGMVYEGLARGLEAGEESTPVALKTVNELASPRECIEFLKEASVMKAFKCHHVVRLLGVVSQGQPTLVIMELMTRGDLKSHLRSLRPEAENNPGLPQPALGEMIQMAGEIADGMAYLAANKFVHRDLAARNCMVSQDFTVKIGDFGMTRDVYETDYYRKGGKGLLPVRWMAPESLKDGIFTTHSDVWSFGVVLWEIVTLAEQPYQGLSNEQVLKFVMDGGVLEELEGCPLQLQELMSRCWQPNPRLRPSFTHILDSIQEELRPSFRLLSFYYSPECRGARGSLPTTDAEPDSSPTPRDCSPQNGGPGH
# [11] = target: Insulin receptor-related protein (Homo sapiens) (UniProt P14616); details: at 10 µM
# [12] = target: T5, Inhibitor of nuclear factor kappa-B kinase subunit beta (Homo sapiens) (UniProt O14920); details: at 1 µM
# T5 sequence (whole entry): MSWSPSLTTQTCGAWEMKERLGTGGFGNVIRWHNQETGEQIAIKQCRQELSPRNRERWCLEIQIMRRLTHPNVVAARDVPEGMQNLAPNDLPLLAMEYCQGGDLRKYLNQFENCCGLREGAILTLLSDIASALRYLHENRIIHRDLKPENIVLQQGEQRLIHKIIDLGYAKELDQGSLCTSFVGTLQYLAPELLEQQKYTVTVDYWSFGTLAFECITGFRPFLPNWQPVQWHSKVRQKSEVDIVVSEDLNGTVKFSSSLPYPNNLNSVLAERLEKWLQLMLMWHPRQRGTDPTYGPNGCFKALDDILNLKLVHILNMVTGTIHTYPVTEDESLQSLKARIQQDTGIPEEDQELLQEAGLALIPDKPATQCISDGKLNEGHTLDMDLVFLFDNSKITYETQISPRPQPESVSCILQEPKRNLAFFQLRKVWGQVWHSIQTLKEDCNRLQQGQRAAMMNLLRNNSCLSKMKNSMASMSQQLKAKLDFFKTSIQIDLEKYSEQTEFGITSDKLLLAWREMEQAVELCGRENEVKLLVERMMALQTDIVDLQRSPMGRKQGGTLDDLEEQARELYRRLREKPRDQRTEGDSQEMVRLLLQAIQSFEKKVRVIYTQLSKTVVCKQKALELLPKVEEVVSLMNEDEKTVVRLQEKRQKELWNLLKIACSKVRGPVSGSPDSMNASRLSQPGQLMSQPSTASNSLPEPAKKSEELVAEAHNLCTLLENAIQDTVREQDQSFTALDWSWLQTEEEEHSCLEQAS
# [13] = target: T5, Inhibitor of nuclear factor kappa-B kinase subunit beta (Homo sapiens); details: at 10 µM
# [14] = target: Interleukin-1 receptor-associated kinase 1 (Homo sapiens) (UniProt P51617); details: at 1 µM
# Chain of Interleukin-1 receptor-associated kinase 1 (Homo sapiens) (P51617 whole entry, looked up): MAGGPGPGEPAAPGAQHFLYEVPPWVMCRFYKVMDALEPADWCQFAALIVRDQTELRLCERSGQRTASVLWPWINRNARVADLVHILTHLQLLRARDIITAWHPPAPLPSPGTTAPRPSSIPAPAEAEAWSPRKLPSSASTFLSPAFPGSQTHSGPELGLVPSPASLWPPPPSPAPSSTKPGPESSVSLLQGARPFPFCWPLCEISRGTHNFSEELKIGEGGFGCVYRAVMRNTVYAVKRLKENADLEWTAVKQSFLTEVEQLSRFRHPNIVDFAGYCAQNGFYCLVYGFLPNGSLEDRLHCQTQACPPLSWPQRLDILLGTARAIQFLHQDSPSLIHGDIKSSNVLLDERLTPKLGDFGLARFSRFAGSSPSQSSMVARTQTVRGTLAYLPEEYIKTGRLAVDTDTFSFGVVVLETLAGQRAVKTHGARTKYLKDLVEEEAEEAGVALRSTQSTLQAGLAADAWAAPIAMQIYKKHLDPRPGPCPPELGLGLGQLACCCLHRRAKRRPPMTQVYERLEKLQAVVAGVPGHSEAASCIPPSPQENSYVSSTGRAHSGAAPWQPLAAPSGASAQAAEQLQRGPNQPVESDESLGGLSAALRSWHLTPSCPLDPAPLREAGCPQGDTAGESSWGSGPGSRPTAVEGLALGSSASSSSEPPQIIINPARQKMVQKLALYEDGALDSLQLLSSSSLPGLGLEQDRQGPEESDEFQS
# [15] = target: Interleukin-1 receptor-associated kinase 1 (Homo sapiens) (UniProt P51617); details: at 10 µM
# [16] = target: T4, Interleukin-1 receptor-associated kinase 4 (Homo sapiens); details: at 1 µM
# [17] = target: T6, Tyrosine-protein kinase ITK/TSK (Homo sapiens) (UniProt Q08881); details: at 1 µM
# T6 sequence (whole entry): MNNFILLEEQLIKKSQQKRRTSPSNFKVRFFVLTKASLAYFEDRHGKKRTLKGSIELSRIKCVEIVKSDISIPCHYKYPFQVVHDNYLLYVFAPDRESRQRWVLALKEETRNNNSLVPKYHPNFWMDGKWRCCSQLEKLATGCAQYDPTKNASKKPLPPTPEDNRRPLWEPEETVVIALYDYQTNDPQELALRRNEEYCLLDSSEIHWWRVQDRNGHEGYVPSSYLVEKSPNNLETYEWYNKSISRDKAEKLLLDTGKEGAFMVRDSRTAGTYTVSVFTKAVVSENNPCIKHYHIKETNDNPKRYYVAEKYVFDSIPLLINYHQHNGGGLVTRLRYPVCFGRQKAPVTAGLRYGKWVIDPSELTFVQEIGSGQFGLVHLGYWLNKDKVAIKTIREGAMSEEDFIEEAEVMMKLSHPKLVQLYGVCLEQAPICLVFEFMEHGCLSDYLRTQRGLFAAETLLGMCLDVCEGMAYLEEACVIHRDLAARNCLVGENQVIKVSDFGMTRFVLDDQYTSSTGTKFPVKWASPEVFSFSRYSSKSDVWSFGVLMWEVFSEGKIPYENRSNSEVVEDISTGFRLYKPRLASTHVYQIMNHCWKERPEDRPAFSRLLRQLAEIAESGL
# [18] = target: Insulin-like growth factor 1 receptor (Homo sapiens) (UniProt P08069); details: at 10 µM
# Chain of Insulin-like growth factor 1 receptor (Homo sapiens) (P08069 31-736 limits assumed): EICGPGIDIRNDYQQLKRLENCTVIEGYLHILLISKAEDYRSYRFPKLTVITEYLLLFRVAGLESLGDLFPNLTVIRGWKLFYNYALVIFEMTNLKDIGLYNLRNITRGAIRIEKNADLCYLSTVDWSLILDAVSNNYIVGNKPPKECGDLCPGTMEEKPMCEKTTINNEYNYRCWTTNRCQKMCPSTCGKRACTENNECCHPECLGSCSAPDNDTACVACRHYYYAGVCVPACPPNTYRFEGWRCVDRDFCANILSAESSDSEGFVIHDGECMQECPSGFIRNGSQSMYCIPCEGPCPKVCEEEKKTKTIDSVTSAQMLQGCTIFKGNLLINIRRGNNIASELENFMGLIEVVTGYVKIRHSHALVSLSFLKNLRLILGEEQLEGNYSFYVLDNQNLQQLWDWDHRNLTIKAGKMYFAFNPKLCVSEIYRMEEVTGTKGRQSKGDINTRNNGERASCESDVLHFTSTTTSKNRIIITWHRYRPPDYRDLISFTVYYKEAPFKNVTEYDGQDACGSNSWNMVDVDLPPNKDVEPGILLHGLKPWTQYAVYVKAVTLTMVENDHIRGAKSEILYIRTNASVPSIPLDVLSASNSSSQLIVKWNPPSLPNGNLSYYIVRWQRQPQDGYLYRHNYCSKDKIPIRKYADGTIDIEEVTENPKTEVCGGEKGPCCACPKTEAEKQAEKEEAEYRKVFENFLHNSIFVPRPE
# Chain of Insulin-like growth factor 1 receptor (Homo sapiens) (P08069 741-1367 limits assumed): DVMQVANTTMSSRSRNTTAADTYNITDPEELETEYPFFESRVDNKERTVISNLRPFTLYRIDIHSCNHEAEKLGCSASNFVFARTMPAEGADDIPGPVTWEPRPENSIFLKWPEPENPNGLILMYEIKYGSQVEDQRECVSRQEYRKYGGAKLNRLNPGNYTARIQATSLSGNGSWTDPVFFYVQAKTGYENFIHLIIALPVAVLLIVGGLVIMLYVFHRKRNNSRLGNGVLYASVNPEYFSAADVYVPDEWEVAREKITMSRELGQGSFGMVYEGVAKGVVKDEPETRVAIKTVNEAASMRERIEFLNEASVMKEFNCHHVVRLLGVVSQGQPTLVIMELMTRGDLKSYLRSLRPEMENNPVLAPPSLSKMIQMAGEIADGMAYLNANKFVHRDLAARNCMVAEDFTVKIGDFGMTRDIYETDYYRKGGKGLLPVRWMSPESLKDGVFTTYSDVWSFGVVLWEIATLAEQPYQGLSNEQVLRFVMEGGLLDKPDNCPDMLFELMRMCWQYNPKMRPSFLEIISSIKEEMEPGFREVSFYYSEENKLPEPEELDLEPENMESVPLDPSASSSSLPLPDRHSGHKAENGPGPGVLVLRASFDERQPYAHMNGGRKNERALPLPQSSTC
compound,measurement,setting,value
O=C1Cc2c([nH]c3ccc([N+](=O)[O-])cc23)-c2ccccc2N1,residual activity,[1],37%
same,residual activity,[2],65%
same,residual activity,[3],114%
same,residual activity,[4],101%
NCCNc1ncc(C(N)=O)c(Nc2cccc(C(F)(F)F)c2)n1,residual activity,[1],54%
same,residual activity,[3],104%
same,residual activity,[4],66%
same,residual activity,[5],115%
same,residual activity,[6],77%
same,residual activity,[7],74%
same,residual activity,[8],34%
same,residual activity,[9],51%
same,residual activity,[10],142%
same,residual activity,[11],55%
COc1ccc(-c2cnc3c(-c4ccsc4)cnn3c2)cc1,residual activity,[1],85%
same,residual activity,[3],91%
same,residual activity,[4],90%
same,residual activity,[12],100%
same,residual activity,[13],95%
same,residual activity,[5],91%
same,residual activity,[14],98%
same,residual activity,[15],84%
same,residual activity,[16],124%
same,residual activity,[9],94%
Cc1cc(C)c(/C=C2\C(=O)Nc3ccccc32)[nH]1,residual activity,[1],52%
same,residual activity,[4],73%
same,residual activity,[14],76%
same,residual activity,[15],75%
same,residual activity,[16],39%
same,residual activity,[9],13%
same,residual activity,[10],65%
same,residual activity,[11],3%
O=C1NC(=O)C(c2cn(CCCO)c3ncccc23)=C1c1cnccn1,residual activity,[1],67%
same,residual activity,[5],122%
same,residual activity,[6],96%
same,residual activity,[7],94%
same,residual activity,[8],92%
same,residual activity,[14],98%
same,residual activity,[15],98%
same,residual activity,[16],87%
same,residual activity,[9],70%
same,residual activity,[17],94%
Nc1nccc(-c2c(-c3ccc(F)cc3)ncn2C2CCNCC2)n1,residual activity,[1],69%
same,residual activity,[3],120%
same,residual activity,[12],116%
same,residual activity,[10],140%
CCOc1nc(NC(=O)Cc2cc(OC)ccc2OC)cc(N)c1C#N,residual activity,[1],68%
same,residual activity,[16],81%
same,residual activity,[9],81%
NC(=O)c1cccc(-c2cc(Nc3ccc(OC(F)(F)F)cc3)ncn2)c1,residual activity,[1],79%
same,residual activity,[3],128%
same,residual activity,[4],149%
same,residual activity,[14],95%
same,residual activity,[15],93%
same,residual activity,[10],139%
same,residual activity,[11],98%
O=S(=O)(NCCNC/C=C/c1ccc(Br)cc1)c1cccc2cnccc12,residual activity,[1],66%
same,residual activity,[12],126%
same,residual activity,[13],100%
same,residual activity,[15],75%
O=C1Cc2c([nH]c3ccc(Br)cc23)-c2ccccc2N1,residual activity,[1],31%
same,residual activity,[5],95%
same,residual activity,[7],93%
same,residual activity,[8],81%
same,residual activity,[14],94%
same,residual activity,[15],68%
same,residual activity,[16],81%
same,residual activity,[9],36%
same,residual activity,[11],82%
same,residual activity,[17],83%
O=C1NC(=O)C(c2c[nH]c3ccccc23)=C1c1c[nH]c2ccccc12,residual activity,[1],14%
same,residual activity,[18],76%
same,residual activity,[6],62%
same,residual activity,[7],100%
same,residual activity,[16],81%
same,residual activity,[9],27%
same,residual activity,[10],120%
same,residual activity,[11],37%
same,residual activity,[17],100%
O=c1cc(N2CCOCC2)oc2c(-c3ccccc3)cccc12,residual activity,[1],55%
same,residual activity,[11],75%
